# TDP1 block: blocks human tyrosyl-DNA phosphodiesterase 1. Potency, µM (titrated, usually from 130 µM), without a hit: at the top dose activity change, negative = inhibition, most hits filed as inhibitors. AID 485290. recombinant TDP1, AlphaScreen DNA substrate cleavage. hit rate 0.28% among 350,000. Q9NUW8; note: potency is the fitted concentration of half-maximal effect; nearly all actives have a fitted effect of over 40% in size
#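 Enzyme-compound mixtures sat 15 min at room temperature, followed by a 5 min reaction with 15 nM final substrate and 10 min with AlphaScreen beads. Recombinant human Tdp1 was used at 1 nM final.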
# IL-1B inflam inh: inhibitors of inflammasome signaling (IL-1 beta secretion); THP-1 LPS/ATP IL-1B secretion, AlphaLISA, 16 h; hits give low values; activity change, % at 57.5 µM; hit rate 4.7% among 360,000; AID 743279; in the data active = activity change below about -50%; inconclusive = mostly about -30% to -49%
#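 Secreted IL-1B measured by AlphaLISA bead assay after 16 h compound exposure of THP-1 cells; compounds (final up to 57.5 uM) added 1 h before LPS (250 ng/mL) and ATP (1.25 mM) stimulation; lower signal means less secretion.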
# Six1-Eya2 inh: inhibitors of human Six1/Eya2 interaction; AlphaScreen GST-Six1/His-Eya2 binding, biochemical; hits give low values; activity change, % (no concentration beside the values); hit rate 0.56% among 360,000; AID 651725; in the data active = activity change below about -65%; inconclusive = mostly about -30% to -63%
# Target sequence (O00167 whole entry, looked up): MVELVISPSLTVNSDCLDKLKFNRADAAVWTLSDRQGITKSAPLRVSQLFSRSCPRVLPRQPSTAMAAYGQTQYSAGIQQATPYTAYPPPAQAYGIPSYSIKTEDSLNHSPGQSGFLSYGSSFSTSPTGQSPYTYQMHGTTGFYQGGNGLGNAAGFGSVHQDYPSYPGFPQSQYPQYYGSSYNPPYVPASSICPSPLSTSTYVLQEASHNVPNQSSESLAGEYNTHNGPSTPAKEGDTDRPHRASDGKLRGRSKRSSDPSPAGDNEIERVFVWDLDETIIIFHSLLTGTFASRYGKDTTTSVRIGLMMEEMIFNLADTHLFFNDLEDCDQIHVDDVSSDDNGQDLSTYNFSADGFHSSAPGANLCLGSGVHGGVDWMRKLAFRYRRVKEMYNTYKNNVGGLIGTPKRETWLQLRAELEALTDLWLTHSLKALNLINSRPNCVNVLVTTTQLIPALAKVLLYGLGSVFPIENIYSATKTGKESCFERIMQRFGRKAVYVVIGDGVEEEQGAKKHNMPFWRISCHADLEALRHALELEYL
# Target sequence (Q15475 whole entry, looked up): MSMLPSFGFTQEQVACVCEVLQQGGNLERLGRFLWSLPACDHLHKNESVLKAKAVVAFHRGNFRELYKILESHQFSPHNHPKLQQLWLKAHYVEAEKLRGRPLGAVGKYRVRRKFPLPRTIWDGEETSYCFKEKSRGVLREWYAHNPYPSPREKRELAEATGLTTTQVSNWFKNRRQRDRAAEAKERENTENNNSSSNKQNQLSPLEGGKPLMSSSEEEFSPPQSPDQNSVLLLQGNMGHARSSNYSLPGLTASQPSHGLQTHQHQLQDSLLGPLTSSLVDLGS
#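 Six1/Eya2 binding was read as AlphaScreen signal after compounds were pinned into GST-Six1 plus His-tagged Eya2 (5X stock 250/500 nM) in pH 8.0 Tris/NaCl/TCEP buffer, beads added, then incubated 1 h, 37 C, dark.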
# TDP1 cell noCPT: qHTS for Inhibitors of human tyrosyl-DNA phosphodiesterase 1 (TDP1): qHTS in cells in absence of CPT. DT40 Tdp1-/- hTDP1 cells, no CPT, ATP luminescence, 48 h. Potency, µM (doses to about 46.2 µM), without a hit: top-dose activity change, negative = growth inhibition, actives largely listed as inhibitors. hit rate 15% among 420,000. AID 686978, 2013; note: potency is the fitted concentration of half-maximal effect; nearly all actives have a fitted effect of over 55% in size
#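 Stably hTDP1-transfected Tdp1-null chicken DT40 cells were treated with library compounds minus camptothecin and grown for at least 48 hr at 37 °C, after which cellular ATP was quantified by luminescence.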
# CtBP-E1A inh: blocks the CtBP interaction with E1A; AlphaScreen GST-E1A/His-CtBP binding, 1536-well; hits give low values; hit rate 0.49% among 340,000; AID 651724; activity change, % (test concentration not listed); in the data active = activity change below about -65%; inconclusive = mostly about -30% to -63%
#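 Homogeneous bead-based format: GST-tagged E1A captured on glutathione donor beads, His-tagged CtBP on nickel acceptor beads; compounds precede bead addition by 2 h at 37 °C.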
# DT40 TDP1 CPT: DT40-hTDP1 cell growth loss with CPT; Potency, µM (titrated, usually from 46.2 µM), for inactives: at the highest dose activity change, negative = growth inhibition, hits mostly inhibitors; hit rate 12% among 420,000; AID 686979; chicken DT40 Tdp1-/-;hTDP1 cells + 20 nM CPT, ATP luminescence, 48 h; note: potency is the fitted concentration of half-maximal effect; nearly all actives have a fitted effect of over 55% in size
#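 Chicken DT40 Tdp1-/- cells complemented with human TDP1, 400 cells/well, exposed to compounds plus 20 nM camptothecin for at least 48 h at 37 C; viability read as ATP content by CellTiter-Glo luminescence.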
# Active calls of the source: *; ? = inconclusive; · = no result given; ! = not confirmed by another sample. Only some compounds are listed: those with a hit (about 18% of all), similar ones and a draw of the others. Unless noted, calls come from the whole dose curve; as a rule, active = well fitted curve in the direction sought with a large enough effect; inconclusive = small, poorly fitted or top-dose-only effect, or another doubt; inactive = no such curve, though single readings can be large; an effect the other way counts as inactive or inconclusive. % is set by controls: 0 for no effect and ±100 for the full control effect.
SMILES,TDP1 block,IL-1B inflam inh,Six1-Eya2 inh,TDP1 cell noCPT,CtBP-E1A inh,DT40 TDP1 CPT
CCOC(=O)C1CCN(Cc2nc3ccc(Cl)cc3n2CCO)CC1,-1.0%,-24.7,1.0,?,-3.1,20.6µM*
CCCCn1nnnc1C(c1ccccc1)N1CCN(Cc2c(F)cccc2Cl)CC1 (stereo unspecified),·,15.2,-15.2,?,-1.4,?
Cc1cc(C(=O)C(C)OC(=O)C2=NNC(=O)CC2)c(C)n1-c1ccc(OC(F)F)cc1 (stereo unspecified),6.8%,-10.0,0.0,20.6µM*,-1.3,?
COc1ccc(OC)c(C(=O)COC(=O)C(CCSC)NC(=O)COc2ccccc2)c1 (stereo unspecified),·,-17.1,-9.6,-14.8%,-20.0,-23.5%
CCn1c(=O)cc(OCC(=O)NCCC(C)C)c2ccccc21,5.9%,-16.5,-1.4,?,2.8,29.1µM*
Cc1ccc(NC(=O)c2cc(-n3cnnc3)ccc2Cl)cc1,2.5%,-7.2,-1.1,-18.3%,-1.3,-0.5%
COc1ccc(/C=C/C(=O)NC(=S)N2CCN(c3ccccc3OC)CC2)cc1,·,15.0,-6.0,-28.3%,-11.9,-15.4%
Cc1ccc(CSc2nccc(-c3c(C)nc4ccccn34)n2)cc1,2.6%,-12.2,7.3,16.4µM*,·,?
Fc1ccc(-c2nnc(NC3=NCCCCC3)o2)cc1,1.0%,10.9,24.5,13µM*,0.0,?
CNC(=O)C[C@H]1C(=O)N(C2CCCCC2)C[C@@H]1c1ccc(Br)cc1,·,11.2,4.7,-1.4%,-3.6,1.2%
Cc1c(Cl)cccc1NC(=O)c1ccc2nc(C(C)C)oc2c1,3.0%,·,·,11.6µM*,·,?
COC(=O)C1(C(=O)OC)c2cc3c(cc2CN(S(=O)(=O)c2ccc(C)cc2)C1CC(C)=O)OCO3 (stereo unspecified),·,-28.6,-4.0,1.8%,-21.1,-9.4%
O=C(NC1CCCCC1)C(c1ccc2ncccc2c1)N(Cc1ccco1)C(=O)c1ccc2c(c1)OCCO2 (stereo unspecified),4.8%,-5.0,-6.4,?,-2.5,?
CN(Cc1ccc(Cl)c(Cl)c1)C(=O)c1cccc(S(=O)(=O)N2CCN(Cc3ccccc3)CC2)c1,1.5%,?,-9.0,20.6µM*,-11.5,20.6µM*
O=C(N[C@H]1C/C=C\C[C@H](CC(=O)N(CCO)Cc2ccccc2)C(=O)NC[C@H](c2ccccc2)OC1=O)OCC1c2ccccc2-c2ccccc21,-10.9%,-1.6,9.1,6.51µM*,3.8,6.51µM*
CCOC(=O)c1[nH]c2ccccc2c1NC(=O)c1cc(OC)cc(OC)c1,-5.9%,·,·,23.1µM*,·,23.1µM*
N#CCn1cnc2c(oc3ccccc32)c1=O,0.8%,-1.8,-0.8,-13.2%,·,21.5%
CC(Sc1ncnc2ccccc12)C(=O)Nc1ccc2c(c1)OCCO2 (stereo unspecified),0.0%,-11.9,-8.4,13µM*,-5.0,14.6µM*
O=C(CSc1nnc2scc(-c3ccccc3)n12)Nc1nsc(-c2ccc(Cl)cc2)n1,·,33.5,-1.8,20.6µM*,0.1,16.4µM*
Clc1ccc(Cn2ncc3c(N4CCCC4)ncnc32)cc1,9.8%,?,-0.1,?,-4.3,-13.3%
COc1cccc(NC(=O)Cn2c(=O)n(Cc3ccccc3)c(=O)c3c4c(sc32)CN(C(C)=O)CC4)c1,4.9%,·,·,-46.0%,·,?
N#Cc1c(-c2cccs2)cc(-c2cccnc2)nc1N,4.8%,34.8,-7.2,?,-10.5,?
Cc1cccc(N(C)c2ccc3cc(S(=O)(=O)N4CCCC4)ccc3n2)c1,-16.6%,-11.6,37.8,16.4µM*,31.5,16.4µM*!
C/C=C1\COC(C(=O)NCCOCCO)(C(F)(F)F)C=C1C=C1CCCCC1 (stereo unspecified),5.0%,·,·,·,·,·
